# Test results taken from PubChem BioAssay AID938 (National Center for Advancing Translational Sciences (NCATS), 2007).
# “And” between values parts separate entries of the source, which are not always exact repeats. Identical values can stand only once. About 1,800 (2.5%) of roughly 73,000 compounds were called active. Not shown: some 13% with an inconclusive outcome. Calls follow the shape of the dose curve; as a rule, active = well fitted activation curve with a large enough effect; inconclusive = small, poorly fitted or top-dose-only effect; inactive = no such curve, though single readings can be large or run the other way. For the sample, actives were picked, then their nearest neighbours and some compounds at random. Where a structure was tested more than once in an assay, its records may differ in their call.
# Test: qHTS Assay for Agonists of the Thyroid Stimulating Hormone Receptor: Activators of Intracellular cAMP Concentrations in Parental HEK 293; also: nearly all actives have a fitted effect of over 55% in size; as to activation: % of control where 0% means no effect
# Conditions: parental HEK293 CNG cAMP sensor, membrane potential fluorescence; series mostly up to 57.1 µM; activation: at the top concentration
# Source text: NIH Chemical Genomics Center [NCGC]
# NIH Molecular Libraries Screening Centers Network [MLSCN]
# PI Name: Dr. Marvin Gershengorn
# This cell based assay utilized a cyclic nucleotide gated ion channel (CNG) as a biosensor for cAMP induction. HEK 293 cells stably expressing the modified CNG were purchased from BD biosciences (http://www.atto.com/products/actone/features_benefits.shtml) . Stimulation of cAMP production causes the CNG to open and subsequent membrane depolarization to occur. A fluorescent membrane potential dye (BD biosciences) was utilized to detect cAMP stimulation in cells.
# The cells were maintained in DMEM medium (Invitrogen) containing 10 % FBS (Hyclone), 100 units/ml Penicillin, 100 ug/ml Streptomycin (Invitrogen), and 250 ug/ml Geneticin (Invitrogen) and 1 ug/ml Puromycin (Invitrogen) at 37C in 5% CO2. This assay was used as a counterscreen to "qHTS Assay for Agonists of the Thyroid Stimulating Hormone Receptor", to control for compounds signaling through endogenous receptors and other targets of HEK 293 cells.
# NCGC Assay Protocol Summary:
# High Throughput Screening. Freshly passaged cells were dispensed into 1536-well assay plates at 4 ul/well in DMEM containing phenol red (Invitrogen), 10% FCS (Hyclone), and 100 units/ml Penicillin, 100 ug/ml Streptomycin (Invitrogen) and incubated at 37 C with 5% CO2 for 20 to 36 hrs before the robotic screening. The screen was initiated by addition of 4 ul/well membrane potential dye containing 100 uM RO 20-1724 (Sigma Aldrich), followed by 60 min incubation at room temperature to allow for dye equilibration across the cell membrane. 23 nl/well compound or control was then added to the assay plates, which were incubated for additional 30 min before reading a Envision fluorescence plate reader (Perkin Elmer) in bottom-read mode for fluorescence intensity (emission at 590 nm).
# Keywords: cAMP, CNG Ion Channel, quantitative high throughput screening, qHTS, HTS, probe identification, CNG, cAMP, cyclic nucleotide gated ion channel PubChem
# Potency is read from the fitted curve at half-maximal effect.
SMILES,Potency,activation
Fc1ccc(C(OCCN2CCN(C/C=C\c3ccccc3)CC2)c2ccc(F)cc2)cc1,,-30.9% (inactive)
C/C(CCc1c[nH]c2ccccc12)=N\O,,2.11% (inactive)
CC(C)CC(C)Nc1ccc(Nc2ccccc2)cc1 (stereo not given),,-10.5% (inactive)
COc1ccc(C2NCc3ccc4c(c3-n3cccc32)OCO4)cc1OC (stereo not given),,19.3% (inactive)
CC(C)(c1ccc(OC[C@@H]2CO2)cc1)c1ccc(OC[C@H]2CO2)cc1,,23.3% (inactive)
O=[N+]([O-])c1ccc(Cl)c(Cl)c1,,11.3% (inactive)
c1ccc(C2NCc3ccccc3-n3cccc32)cc1 (stereo not given),25.1 µM (active),
NCCc1c[nH]c2ccc(O)cc12,inactive and 31.6 µM (active),
ClC(Cl)(Cl)c1ccccc1,inactive,
CC(C)(c1ccccc1)c1ccc(O)cc1,,14.7% (inactive)
O=C1C2(Cl)C3(Cl)C4(Cl)C(Cl)(Cl)C5(Cl)C3(Cl)C1(Cl)C5(Cl)C24Cl (stereo not given),inactive,
CCCCC#N,,8.65% (inactive)
CC(C)(C)C(O)(CCc1ccc(Cl)cc1)Cn1cncn1 (stereo not given),,1.41% (inactive)
C[C@@]1([C@@H](NP(=O)(c2ccccc2)c2ccccc2)c2ccccc2)C[C@H]1CCO,15.8 µM (active),
N#CCCCl,inactive,
